Data: PubChem BioAssay AID1241 (SRMLSC, 2008)
The campaign covered roughly 1,200 compounds. About 840 (70%) were called active. No rule for the calls is given here. So high a share suggests a set chosen from earlier hits. Not all results are given here. Measured potencies and affinities stand elsewhere.

experiment: compounds inducing NF-kB luciferase expression – cell-based, SH-SY5Y, dose response (AID 1241); details: SH-SY5Y NF-kB promoter luciferase reporter; series mostly up to 30 µM; fold induction over control: at the top concentration

| Compound | fold induction over control |
| --- | --- |
| Cc1ccc(N2C(=O)C(NC(=O)c3ccccc3)(C(F)(F)F)C3=C2CC(C)(C)CC3=O)cc1 (stereo not drawn) | 1 (inactive) |
| COCCn1nnnc1C(CC(C)C)N1CCN(c2cccc(OC)c2)CC1 (stereo not drawn) | 1.05 (inactive) |
| CC(C)(C)NC(=O)C[n+]1ccc(C(N)=O)cc1 | 1.06 (inactive) |
| O=C(NCC1CCCO1)c1cc(-c2ccccc2)on1 (stereo not drawn) | 15.9 (inactive) |
| COc1ccc2c(c1)CCc1c(C(=O)NCC(C)C)noc1-2 | 10.1 (inactive) |
| CC(/C=N/NC(=O)c1cccs1)=C\c1ccco1 | 9.89 (inactive) |
| Cc1ccc(N=C/C(C(=O)C(F)(F)F)=C(\O)c2ccco2)cc1Cl | 9.74 (inactive) |
| C/C(=N\NC(=O)c1ccoc1C)c1cccnc1 | 1.54 (inactive) |
| CC(=O)CSc1ncnc2c1cnn2-c1ccccc1 | 9.44 (inactive) |
| O=[N+]([O-])c1ccc(F)cc1OCc1nc(-c2cccs2)no1 | 7.67 (inactive) |
| Cc1ccccc1-c1nnc(SCc2ccccc2F)o1 | 12.6 (inactive) |
| CCCn1c(/C=C/c2ccccc2)nc2ccccc21 | 8.61 (inactive) |
| COc1ccc(-c2csc(-c3ccc(C(=O)O)cc3)n2)cc1 | 11.9 (inactive) |
| CCCCCNc1nc(-c2ccccc2)cs1 | 14.6 (inactive) |
| CC1=C/C(=N\OS(=O)(=O)c2ccccc2)C(C(C)C)=CC1=O | 0.91 (inactive) |
| CCOc1ccc2ccccc2c1CNCCN1CCOCC1 | 1.11 (inactive) |
| COc1ccccc1-c1noc(-c2ccccc2)n1 | 8.4 (inactive) |
| CC(=O)Nc1ccc(-c2cn3cc(C)ccc3n2)cc1 | 8.51 (inactive) |
| CCOc1ccc(/C=N/n2c(SC)nnc2-c2ccccc2)cc1OCC | 1.09 (inactive) |
| CC(=O)Oc1ccc(/C=N/NC(=S)Nc2ccccc2)cc1 | 13.1 (inactive) |
| O=C(Cc1ccccc1F)Nc1ccc(SC(F)F)cc1 | 8.46 (inactive) |
| Cc1ccc(C(=O)Nc2ccc3nc(C)sc3c2)s1 | 9.29 (inactive) |
| O=C(NC(=S)Nc1cccc(-c2ccc(CO)o2)c1)c1cccs1 | 1.54 (inactive) |
| Cc1nc(NC(=O)c2cccs2)ccc1Br | 10.9 (inactive) |
| COC(=O)c1ccc2nc(NC(=O)C(C)C)sc2c1 | 14.7 (inactive) |
| CC1Cc2ccccc2N1C(=O)/C=C/c1cccc(F)c1 (stereo not drawn) | 10.3 (inactive) |

| Compound | fold induction over control |
| --- | --- |
| CN(C)CCCN(C(=O)/C=C/c1cccs1)c1nc2c(F)cccc2s1 | 19.1 [at 15 µM] (inactive) |
| CN1C(=O)/C(=C/C=C2\SCCN2C)N(C)C1=S | 8.39 (inactive) |
| O=C(/C=C/Sc1ccccc1)c1ccccc1 | 9.32 (inactive) |
| C=C(C(=O)c1ccccc1)C(C)C(=C)C(=O)c1ccccc1 | 7.83 [at 15 µM] (inactive) |
| O=C(N/N=C\c1ccc(Oc2ccccc2)cc1)c1csnn1 | 8.95 (inactive) |
| O=C(/C(C=Nc1ccc(Br)cc1)=C(/O)c1ccco1)C(F)(F)F | 13.4 (inactive) |
| Cc1cccc(/C(N)=N/OC(=O)c2ccco2)c1 | 12 (inactive) |
| O=C1/C(=C/c2cccs2)CCC1C1CCCC1 (stereo not drawn) | 9.35 (inactive) |
| O=C(c1ccccc1)c1nnc(-c2ccccc2F)o1 | 12.5 (inactive) |
| CC1=CC(c2ccccc2)=Nc2ccc(C)cc2N1 | 5.67 (inactive) |
| CN1CCN(Cc2nc3ccccc3c(=O)n2Cc2nc(-c3ccc4ccccc4c3)cs2)CC1 | 2.07 (inactive) |
| COc1ccc(C2=NN(C(C#N)c3ccc(OC)cc3)C(c3ccccc3)C2)cc1 (stereo not drawn) | 1.84 (inactive) |
| CCOc1ccc(-c2nc3ccccc3c(=O)o2)cc1 | 11.2 (inactive) |
| CCSc1ncc(/C=N/Nc2ccc(Cl)cc2)n1C | 9.97 (inactive) |
| CCOC(=O)c1[nH]c2c(c1C)C(=O)CC(c1ccco1)C2 (stereo not drawn) | 2.32 (inactive) |
| CCCC(O)(CCC)C(=O)NN(C(=O)CCl)c1ccccc1 | 1.74 (inactive) |
| O=C(O)CCCNC(=O)Nc1ccccc1 | 1.06 (inactive) |
| CC(C)c1cc(C(=O)Nc2cc(Cl)ccc2O)no1 | 8.04 (inactive) |
| O=c1[nH][nH]cc1C=Nc1ccccc1O | 3.08 (inactive) |
| O=c1oc2cc(Cl)ccc2n1CSc1nc2ccccc2s1 | 11.7 (inactive) |
| CN1CCN(Cc2cc(Cl)c3cccnc3c2OC(=O)c2cccs2)CC1 | 11.5 [at 15 µM] (inactive) |
| CCOC(=O)CC(=O)CSc1nc2ccc(C)cc2cc1C#N | 5.09 (inactive) |
| COC(=O)CSc1nc2ccc(C)cc2cc1C#N | 13.8 [at 7.5 µM] (inactive) |
| COCCNC(=O)c1cc(-c2cccs2)on1 | 11 (inactive) |
| O=c1[nH]c(=O)n([C@H]2C[C@H](O)[C@@H](CO)O2)cc1C(F)(F)F | 1.13 (inactive) |
| Cc1c(NC(=O)CSc2cccc3cccnc23)c(=O)n(-c2ccccc2)n1C | 5.68 [at 15 µM] (inactive) |

| Compound | fold induction over control |
| --- | --- |
| COc1cc(C(Nc2ccccn2)c2ccc3ccc(C)nc3c2O)cc(OC)c1O (stereo not drawn) | 0.2 (inactive) |
| CCOC(=O)C(C)On1c(-c2ccc(Cl)cc2)nc2ccc([N+](=O)[O-])cc21 (stereo not drawn) | 1.48 (inactive) |
| Cc1ccc(COn2c(-c3ccc(Cl)cc3)nc3ccc([N+](=O)[O-])cc32)cc1 | 8.36 (inactive) |
| CCN1CCCc2cc(CN(CCN3CCOCC3)C(=S)Nc3cccc(Cl)c3)ccc21 | 0.89 (inactive) |
| CCc1nc(Sc2nnnn2-c2ccccc2)c2c3c(sc2n1)CCCC3 | 6.97 [at 15 µM] (inactive) |
| CCC/C=N/Nc1nc2ccccc2s1 | 8.91 (inactive) |
| COc1ccc(C(=O)c2oc3ccc(OC)cc3c2N)cc1 | 9.59 (inactive) |
| O=c1cc(-c2ccc3c(c2)OCCO3)oc2ccc(Cl)cc12 | 10.2 [at 3.75 µM] (inactive) |
| CCCNC(=O)c1cc(-c2ccc(OC)cc2)on1 | 13 (inactive) |
| N/C(=N\OC(=O)COc1ccc(Cl)cc1Cl)c1ccncc1 | 7.15 (inactive) |
| Brc1ccc(-c2nc3ccccc3s2)s1 | 12.4 (inactive) |
| COc1cccc(-c2nc3ccccc3s2)c1O | 12.9 [at 15 µM] (inactive) |
| Cc1ccc(-c2cc(=O)c3cc(C)ccc3[nH]2)cc1 | 11 [at 15 µM] (inactive) |
| Cc1ccc2[nH]c(-c3ccccc3)cc(=O)c2c1 | 12.2 (inactive) |
| Clc1ccc2nc3c4ccccc4cnn3c2c1 | 11.6 [at 15 µM] (inactive) |
| C/C(N)=C(/C#N)C(=O)CSc1nnc(-c2ccccc2Br)o1 | 11.6 [at 7.5 µM] (inactive) |
| CCOC(=O)/C(=C\c1ccc(OC(F)F)cc1)C1=Nn2c(nnc2-c2ccc(Cl)cc2)SC1 | 5.95 [at 7.5 µM] (inactive) |
| CC(OC(=O)CCc1nc2ccccc2c(=O)[nH]1)C(=O)c1ccc(C(C)(C)C)cc1 (stereo not drawn) | 2.93 (inactive) |
| CCCOC(=O)c1ccc(NC(=O)CC(C)(C)C)cc1 | 8.07 (inactive) |
| COc1ccc(-c2cc(-c3ccccc3)c(C#N)c(S(C)(=O)=O)n2)cc1 | 4.91 [at 15 µM] (inactive) |
| CC1=CN2C(=N)/C(=C/c3ccco3)C(=O)N=C2S1 | 9.51 (inactive) |
| Cc1cc(NC2CCCCC2)n2c(n1)nc1ccccc12 | 1.3 (inactive) |
| Cc1cccc(-c2c(O)cc(=O)[nH]c2Cl)c1 | 0.97 (inactive) |
| CC(C)Oc1ccc2c(=O)c(-c3ccccc3)coc2c1 | 12.8 (inactive) |
| CCOc1cc(/C=C2/NC(=O)N(Cc3ccccc3F)C2=O)ccc1O | 1.35 (inactive) |
| Cc1cc(C)nc(Sc2nc(C)nc3c2oc2ccccc23)n1 | 6.8 (inactive) |
